# In article PMC7862700, “An all-to-all approach to the identification of sequence-specific readers for epigenetic DNA modifications on cytosine”:
# How the values were obtained:
# Assay in all cases: DAPPL (digital affinity profiling via proximity ligation, sequencing); 10 mM Tris-HCl pH 7.5, 50 mM NaCl, 1 mM DTT, 4% glycerol, room temperature, 30 min; GST-TFs on glutathione beads, 16-mer random dsDNA library, 0.1% formaldehyde crosslink after washing; high values mean tight binding
# [1] = biological target: T1, FEV (Homo sapiens, UniProt Q99581 1-238); conditions: protein: recombinant; tags: N-terminal GST; dsDNA, one strand shown
# T1 sequence: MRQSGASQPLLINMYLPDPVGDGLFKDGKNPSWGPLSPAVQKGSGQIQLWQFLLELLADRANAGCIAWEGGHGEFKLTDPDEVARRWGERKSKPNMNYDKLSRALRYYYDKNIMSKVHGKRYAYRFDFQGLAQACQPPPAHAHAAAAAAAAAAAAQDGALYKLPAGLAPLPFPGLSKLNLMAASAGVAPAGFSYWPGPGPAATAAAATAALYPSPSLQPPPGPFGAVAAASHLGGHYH
# Method in brief: (§1)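 The binding signal reported is, for every hexamer, its read frequency for a factor over its read frequency for the tag-only sample. Reads came from pools of yeast-expressed, GST-fused human transcription factors on glutathione beads, barcoded with DNA and mixed with that sample, which were incubated with 200 nmole of a random double-stranded 16-mer DNA library in Tris/NaCl/DTT/glycerol buffer at room temperature for 30 min. After washing, the pools were crosslinked with 0.1% formaldehyde, proximity-ligated with BsaI/T4 ligase for 1 h at 37 °C, PCR-amplified and sequenced on an Illumina NextSeq500.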
# [2] = biological target: ETV5 (Homo sapiens, UniProt P41161 1-510); conditions: protein: recombinant; tags: N-terminal GST; dsDNA, one strand shown
# Sequence of ETV5 (P41161 whole entry): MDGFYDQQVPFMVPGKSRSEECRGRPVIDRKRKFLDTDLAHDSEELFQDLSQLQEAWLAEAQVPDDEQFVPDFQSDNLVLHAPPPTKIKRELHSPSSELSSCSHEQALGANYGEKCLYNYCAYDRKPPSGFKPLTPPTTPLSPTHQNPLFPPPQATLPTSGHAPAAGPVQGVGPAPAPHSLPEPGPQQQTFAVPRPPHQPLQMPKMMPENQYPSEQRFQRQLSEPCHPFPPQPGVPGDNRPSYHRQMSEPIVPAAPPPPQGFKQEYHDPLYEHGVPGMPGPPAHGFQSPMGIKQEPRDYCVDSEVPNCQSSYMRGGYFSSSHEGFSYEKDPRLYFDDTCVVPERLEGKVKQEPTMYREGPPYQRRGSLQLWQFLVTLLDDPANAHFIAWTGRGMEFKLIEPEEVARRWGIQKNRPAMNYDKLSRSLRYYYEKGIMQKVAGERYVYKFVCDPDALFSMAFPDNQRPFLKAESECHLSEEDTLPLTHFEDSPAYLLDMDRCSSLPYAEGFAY
# Method in brief: as §1
# [3] = biological target: HSF1 (Homo sapiens, UniProt Q00613 1-529); conditions: protein: recombinant; tags: N-terminal GST; chain copies: 3; dsDNA, one strand shown
# Sequence of HSF1 (Q00613 whole entry): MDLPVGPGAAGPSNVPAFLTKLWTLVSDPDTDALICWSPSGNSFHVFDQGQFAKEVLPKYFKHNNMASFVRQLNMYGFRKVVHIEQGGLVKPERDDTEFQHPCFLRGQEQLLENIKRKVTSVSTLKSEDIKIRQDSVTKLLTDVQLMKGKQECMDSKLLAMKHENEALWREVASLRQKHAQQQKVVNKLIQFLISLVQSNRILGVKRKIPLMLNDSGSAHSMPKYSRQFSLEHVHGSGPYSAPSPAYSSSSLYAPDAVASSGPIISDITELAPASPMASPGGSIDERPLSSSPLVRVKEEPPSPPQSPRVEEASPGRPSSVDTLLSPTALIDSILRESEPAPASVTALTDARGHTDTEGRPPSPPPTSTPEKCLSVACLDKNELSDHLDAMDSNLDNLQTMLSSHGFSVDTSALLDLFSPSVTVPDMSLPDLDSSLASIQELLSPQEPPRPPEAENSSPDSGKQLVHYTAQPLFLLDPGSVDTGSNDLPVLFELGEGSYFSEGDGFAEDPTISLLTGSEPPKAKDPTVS
# Method in brief: as §1
# [4] = biological target: T2, SPIC (Homo sapiens, UniProt Q8N5J4 1-248); conditions: protein: recombinant; tags: N-terminal GST; dsDNA, one strand shown
# T2 sequence: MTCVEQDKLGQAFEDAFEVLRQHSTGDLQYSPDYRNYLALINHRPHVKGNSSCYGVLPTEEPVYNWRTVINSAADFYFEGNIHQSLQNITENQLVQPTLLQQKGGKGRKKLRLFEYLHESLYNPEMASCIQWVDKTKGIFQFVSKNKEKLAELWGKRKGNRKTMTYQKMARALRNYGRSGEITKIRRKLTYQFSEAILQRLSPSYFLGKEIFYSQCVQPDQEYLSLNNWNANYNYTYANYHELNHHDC
# Method in brief: as §1
# [5] = biological target: ELF4 (Homo sapiens, UniProt Q99607 1-663); conditions: protein: recombinant; tags: N-terminal GST; dsDNA, one strand shown
# Sequence of ELF4 (Q99607 whole entry): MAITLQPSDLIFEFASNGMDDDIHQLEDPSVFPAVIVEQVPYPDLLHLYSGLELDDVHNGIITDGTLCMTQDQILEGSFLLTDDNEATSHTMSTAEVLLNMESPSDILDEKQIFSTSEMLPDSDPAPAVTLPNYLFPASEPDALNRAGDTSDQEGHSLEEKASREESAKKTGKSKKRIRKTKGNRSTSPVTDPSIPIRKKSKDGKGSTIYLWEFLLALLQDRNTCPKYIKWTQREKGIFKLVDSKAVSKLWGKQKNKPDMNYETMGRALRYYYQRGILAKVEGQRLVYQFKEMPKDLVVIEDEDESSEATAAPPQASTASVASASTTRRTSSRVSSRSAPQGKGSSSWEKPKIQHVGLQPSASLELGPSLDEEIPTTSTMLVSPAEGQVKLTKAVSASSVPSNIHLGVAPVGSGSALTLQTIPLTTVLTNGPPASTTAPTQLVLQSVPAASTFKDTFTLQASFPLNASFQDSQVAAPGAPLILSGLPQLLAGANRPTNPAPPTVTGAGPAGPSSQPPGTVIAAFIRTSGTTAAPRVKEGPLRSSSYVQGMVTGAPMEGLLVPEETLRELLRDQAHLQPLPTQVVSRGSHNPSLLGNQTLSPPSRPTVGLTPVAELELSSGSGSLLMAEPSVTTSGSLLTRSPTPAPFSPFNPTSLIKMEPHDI
# Method in brief: as §1
# [6] = biological target: T3, ELK4 (Homo sapiens, UniProt P28324-2 1-405); conditions: protein: recombinant; tags: N-terminal GST; dsDNA, one strand shown
# T3 sequence: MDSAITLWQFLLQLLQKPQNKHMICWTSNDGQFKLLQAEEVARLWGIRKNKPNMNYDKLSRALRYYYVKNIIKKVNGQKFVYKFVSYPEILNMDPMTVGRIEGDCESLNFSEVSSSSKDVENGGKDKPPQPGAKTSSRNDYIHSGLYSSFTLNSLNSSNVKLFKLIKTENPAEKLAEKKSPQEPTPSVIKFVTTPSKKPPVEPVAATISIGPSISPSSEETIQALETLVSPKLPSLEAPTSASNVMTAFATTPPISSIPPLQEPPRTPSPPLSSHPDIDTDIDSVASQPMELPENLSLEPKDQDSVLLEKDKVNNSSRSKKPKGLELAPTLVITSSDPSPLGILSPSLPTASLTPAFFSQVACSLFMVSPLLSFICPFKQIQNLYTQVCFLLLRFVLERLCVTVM
# Method in brief: as §1
# [7] = biological target: T4, ELF3 (Homo sapiens, UniProt P78545 1-371); conditions: protein: recombinant; tags: N-terminal GST; dsDNA, one strand shown
# T4 sequence: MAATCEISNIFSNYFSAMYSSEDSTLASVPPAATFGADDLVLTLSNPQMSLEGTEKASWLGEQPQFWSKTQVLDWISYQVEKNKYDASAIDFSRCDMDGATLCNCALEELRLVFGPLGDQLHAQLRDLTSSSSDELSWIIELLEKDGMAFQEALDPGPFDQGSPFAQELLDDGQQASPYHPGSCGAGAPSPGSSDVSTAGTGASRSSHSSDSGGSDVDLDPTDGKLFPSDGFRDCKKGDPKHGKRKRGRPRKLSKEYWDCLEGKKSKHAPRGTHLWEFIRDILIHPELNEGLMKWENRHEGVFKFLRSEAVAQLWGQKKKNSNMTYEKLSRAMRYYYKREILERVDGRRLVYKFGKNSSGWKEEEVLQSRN
# Method in brief: as §1
# [8] = biological target: CRX (Homo sapiens, UniProt O43186 1-299); conditions: protein: recombinant; tags: N-terminal GST; dsDNA, one strand shown
# Sequence of CRX (O43186 whole entry): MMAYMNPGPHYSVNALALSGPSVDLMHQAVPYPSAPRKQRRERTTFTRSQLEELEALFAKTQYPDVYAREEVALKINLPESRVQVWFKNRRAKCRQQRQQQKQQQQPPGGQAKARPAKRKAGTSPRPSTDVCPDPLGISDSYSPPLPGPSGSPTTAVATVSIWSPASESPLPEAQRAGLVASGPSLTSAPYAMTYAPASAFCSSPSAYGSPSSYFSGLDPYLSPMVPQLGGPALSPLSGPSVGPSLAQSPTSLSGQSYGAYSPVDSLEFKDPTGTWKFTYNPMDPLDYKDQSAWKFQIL
# Method in brief: as §1
# [9] = biological target: ETV1 (Homo sapiens, UniProt P50549 1-477); conditions: protein: recombinant; tags: N-terminal GST; dsDNA, one strand shown
# Sequence of ETV1 (P50549 whole entry): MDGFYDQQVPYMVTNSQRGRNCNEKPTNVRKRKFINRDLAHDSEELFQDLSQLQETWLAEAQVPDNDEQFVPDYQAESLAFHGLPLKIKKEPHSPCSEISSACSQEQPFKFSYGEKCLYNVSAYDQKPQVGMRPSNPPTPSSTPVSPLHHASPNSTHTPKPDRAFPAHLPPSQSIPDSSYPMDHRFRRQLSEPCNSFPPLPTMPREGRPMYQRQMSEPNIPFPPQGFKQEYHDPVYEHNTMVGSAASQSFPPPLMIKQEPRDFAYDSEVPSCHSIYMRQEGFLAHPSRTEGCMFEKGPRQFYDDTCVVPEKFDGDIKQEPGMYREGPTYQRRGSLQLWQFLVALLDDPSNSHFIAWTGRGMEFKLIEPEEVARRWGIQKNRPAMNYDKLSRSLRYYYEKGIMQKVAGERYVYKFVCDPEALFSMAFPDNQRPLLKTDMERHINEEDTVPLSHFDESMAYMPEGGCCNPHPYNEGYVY
# Method in brief: as §1
# [10] = biological target: T5, ERF (Homo sapiens, UniProt P50548 1-548); conditions: protein: recombinant; tags: N-terminal GST; dsDNA, one strand shown
# T5 sequence: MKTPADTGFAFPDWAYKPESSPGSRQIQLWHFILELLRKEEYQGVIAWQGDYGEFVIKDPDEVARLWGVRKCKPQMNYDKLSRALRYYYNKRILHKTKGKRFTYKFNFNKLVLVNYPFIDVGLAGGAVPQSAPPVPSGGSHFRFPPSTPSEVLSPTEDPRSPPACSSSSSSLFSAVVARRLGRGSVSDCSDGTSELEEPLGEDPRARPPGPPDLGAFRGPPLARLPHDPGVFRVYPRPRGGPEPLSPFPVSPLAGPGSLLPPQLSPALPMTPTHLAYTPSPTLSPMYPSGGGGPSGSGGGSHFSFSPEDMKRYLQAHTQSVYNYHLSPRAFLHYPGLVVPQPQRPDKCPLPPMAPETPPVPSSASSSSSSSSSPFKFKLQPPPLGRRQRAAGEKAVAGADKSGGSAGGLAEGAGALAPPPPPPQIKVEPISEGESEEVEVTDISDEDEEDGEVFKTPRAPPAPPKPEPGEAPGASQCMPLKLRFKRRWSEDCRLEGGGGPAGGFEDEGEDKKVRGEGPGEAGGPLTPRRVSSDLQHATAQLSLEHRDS
# Method in brief: as §1
# [11] = biological target: T6, ETV3L (Homo sapiens, UniProt Q6ZN32 1-361); conditions: protein: recombinant; tags: N-terminal GST; dsDNA, one strand shown
# T6 sequence: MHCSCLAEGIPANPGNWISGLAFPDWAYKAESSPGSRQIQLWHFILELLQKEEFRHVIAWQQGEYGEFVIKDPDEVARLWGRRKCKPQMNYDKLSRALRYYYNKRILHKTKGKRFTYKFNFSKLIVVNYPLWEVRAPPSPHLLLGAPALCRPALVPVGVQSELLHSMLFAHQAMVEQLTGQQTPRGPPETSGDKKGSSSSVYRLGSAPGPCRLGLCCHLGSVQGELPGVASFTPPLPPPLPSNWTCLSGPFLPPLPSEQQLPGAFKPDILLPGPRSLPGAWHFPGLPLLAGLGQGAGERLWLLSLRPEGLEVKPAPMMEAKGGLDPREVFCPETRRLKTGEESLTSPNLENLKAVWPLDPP
# Method in brief: as §1
# [12] = biological target: T7, ETS2 (Homo sapiens, UniProt P15036 1-469); conditions: protein: recombinant; tags: N-terminal GST; dsDNA, one strand shown
# T7 sequence: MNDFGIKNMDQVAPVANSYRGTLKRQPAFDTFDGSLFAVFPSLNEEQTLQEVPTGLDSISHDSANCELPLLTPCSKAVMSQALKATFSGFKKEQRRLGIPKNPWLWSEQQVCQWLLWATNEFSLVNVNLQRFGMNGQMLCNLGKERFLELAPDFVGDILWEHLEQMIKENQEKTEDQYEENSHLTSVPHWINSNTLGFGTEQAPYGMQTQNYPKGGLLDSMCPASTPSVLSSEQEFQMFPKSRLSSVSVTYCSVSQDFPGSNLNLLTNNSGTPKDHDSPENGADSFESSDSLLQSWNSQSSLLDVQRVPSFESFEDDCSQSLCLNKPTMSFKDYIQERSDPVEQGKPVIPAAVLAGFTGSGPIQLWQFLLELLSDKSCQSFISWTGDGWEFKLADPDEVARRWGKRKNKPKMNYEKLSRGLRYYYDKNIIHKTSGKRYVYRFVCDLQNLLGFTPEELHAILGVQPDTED
# Method in brief: as §1
# [13] = biological target: T8, ETV7 (Homo sapiens, UniProt Q9Y603 1-341); conditions: protein: recombinant; tags: N-terminal GST; dsDNA, one strand shown
# T8 sequence: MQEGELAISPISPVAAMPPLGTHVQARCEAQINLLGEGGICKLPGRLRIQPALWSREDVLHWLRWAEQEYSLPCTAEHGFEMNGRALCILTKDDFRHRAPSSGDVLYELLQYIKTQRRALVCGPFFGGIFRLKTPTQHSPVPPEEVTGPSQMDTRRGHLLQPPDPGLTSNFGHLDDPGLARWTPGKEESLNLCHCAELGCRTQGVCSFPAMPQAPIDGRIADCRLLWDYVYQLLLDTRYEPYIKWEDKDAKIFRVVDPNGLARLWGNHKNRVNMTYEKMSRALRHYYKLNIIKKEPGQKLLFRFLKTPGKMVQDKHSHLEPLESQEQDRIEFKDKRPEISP
# Method in brief: as §1
# [14] = biological target: T9, ELF5 (Homo sapiens, UniProt Q9UKW6-2 1-255); conditions: protein: recombinant; tags: N-terminal GST; dsDNA, one strand shown
# T9 sequence: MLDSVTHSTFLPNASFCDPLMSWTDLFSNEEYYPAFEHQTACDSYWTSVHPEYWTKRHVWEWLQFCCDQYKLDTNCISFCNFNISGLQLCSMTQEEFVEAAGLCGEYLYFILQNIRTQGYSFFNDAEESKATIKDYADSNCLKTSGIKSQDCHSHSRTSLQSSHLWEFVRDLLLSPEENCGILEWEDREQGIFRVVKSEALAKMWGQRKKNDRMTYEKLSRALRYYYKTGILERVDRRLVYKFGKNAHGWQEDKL
# Method in brief: as §1
# [15] = biological target: T10, ETV3 (Homo sapiens, UniProt P41162-2 1-143); conditions: protein: recombinant; tags: N-terminal GST; dsDNA, one strand shown
# T10 sequence: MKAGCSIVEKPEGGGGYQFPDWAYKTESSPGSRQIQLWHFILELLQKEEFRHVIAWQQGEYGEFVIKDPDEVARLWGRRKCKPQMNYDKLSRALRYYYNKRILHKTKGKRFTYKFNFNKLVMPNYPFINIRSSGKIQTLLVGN
# Method in brief: as §1
# [16] = biological target: ETV6 (Homo sapiens, UniProt P41212 1-452); conditions: protein: recombinant; tags: N-terminal GST; dsDNA, one strand shown
# Sequence of ETV6 (P41212 whole entry): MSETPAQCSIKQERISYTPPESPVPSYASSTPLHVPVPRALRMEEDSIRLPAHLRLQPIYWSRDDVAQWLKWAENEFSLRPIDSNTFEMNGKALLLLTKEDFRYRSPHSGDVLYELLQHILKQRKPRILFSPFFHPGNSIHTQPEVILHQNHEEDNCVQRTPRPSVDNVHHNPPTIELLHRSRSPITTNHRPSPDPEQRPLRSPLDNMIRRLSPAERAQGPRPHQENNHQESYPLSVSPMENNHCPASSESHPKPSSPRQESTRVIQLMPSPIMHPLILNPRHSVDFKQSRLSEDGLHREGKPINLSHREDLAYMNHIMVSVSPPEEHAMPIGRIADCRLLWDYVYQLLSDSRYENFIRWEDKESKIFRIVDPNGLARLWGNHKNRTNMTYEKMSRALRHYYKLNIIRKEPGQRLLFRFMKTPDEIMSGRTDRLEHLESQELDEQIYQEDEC
# Method in brief: as §1
sequence,measurement,setting,value
CGAACT,binding signal,[1],"1.16 fold enrichment (6-mer frequency, TF over GST control)"
same,binding signal,[2],"1.19 fold enrichment (6-mer frequency, TF over GST control)"
same,binding signal,[3],"1.48 fold enrichment (6-mer frequency, TF over GST control)"
same,binding signal,[4],"1.01 fold enrichment (6-mer frequency, TF over GST control)"
same,binding signal,[5],"1.12 fold enrichment (6-mer frequency, TF over GST control)"
same,binding signal,[6],"1.15 fold enrichment (6-mer frequency, TF over GST control)"
same,binding signal,[7],"1.02 fold enrichment (6-mer frequency, TF over GST control)"
same,binding signal,[8],"1.05 fold enrichment (6-mer frequency, TF over GST control)"
same,binding signal,[9],"1.1 fold enrichment (6-mer frequency, TF over GST control)"
same,binding signal,[10],"1.16 fold enrichment (6-mer frequency, TF over GST control)"
same,binding signal,[11],"1.12 fold enrichment (6-mer frequency, TF over GST control)"
same,binding signal,[12],"1.18 fold enrichment (6-mer frequency, TF over GST control)"
same,binding signal,[13],"1.15 fold enrichment (6-mer frequency, TF over GST control)"
same,binding signal,[14],"1.07 fold enrichment (6-mer frequency, TF over GST control)"
same,binding signal,[15],"1.18 fold enrichment (6-mer frequency, TF over GST control)"
same,binding signal,[16],"1.13 fold enrichment (6-mer frequency, TF over GST control)"
